# Rows were chosen to be rich in hits. Some 4.1% of all compounds tested hit in one or more screens of this group.
# FAS-TE inh: blocks the thioesterase domain of human fatty acid synthase. inhibition, % at 15 µM. recombinant FAS-TE, OMFH fluorogenic substrate, fluorescence endpoint. P49327. 360,000 tested, 0.67% active. AID 602261;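 active = compounds whose normalised, plate-corrected inhibition of enzyme fluorescence in the single-dose primary screen is 50% or more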;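 note: 0% = DMSO with enzyme and 100% = substrate without enzyme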
# pCIP destab: p/CIP protein destabilization | F442A p/CIP-EGFP cells, EGFP fluorescence, 16 h | Q05BA5 | 290,000 tested, 0.01% active | decrease of EGFP signal, % at 10 µM;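 active = EGFP signal decrease of at least 30% at 10 µM or well 3 SD below plate mean, unless failing retest; inactive = the rest, including hits failing retest or dose response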
# beta cell repl: induces beta-cell replication in MIN6 cells; MIN6 cells proliferation, ATPlite luminescence, 48 h; cells starved in 0.2% serum; 100% = growth in 10% serum; proliferation, % at 10 µM; 330,000 tested, 0.29% active;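 active = compounds whose signal lies at least 3.5 SD above the mean of all wells on their plate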;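 note: 0% = DMSO-treated cells in low-serum medium and 100% = 10% serum control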
# NR3A LBD binder: NR3A (human) ligand-binding domain modulation; Tm shift relative to glycine control, % at 25 µM; AID 1259313; 340,000 tested, 2.5% active; NR3A LBD differential scanning fluorimetry, Tm shift; 0% = protein alone, 100% = glycine-bound protein;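 active = melting temperature shift of at least 10% of the positive control shift, at one fixed dose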
# MPTP inh: inhibitors of mitochondrial permeability transition pore. isolated mouse mitochondria, Ca2+ swelling absorbance, 30 min. inhibition, % at 10 µM. 360,000 tested, 1.4% active. AID 602449;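 active = inhibition of 50% or more, scaled per plate between neutral and stimulator controls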;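 note: 0% = DMSO wells given calcium and 100% = 1 mM EGTA wells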
# Rh123 counter: membrane potential counter-screen of mitochondrial pore inhibitors; shares compounds with MPTP inh; isolated mitochondria, Rhodamine 123 fluorescence; inhibition, % at 10 µM; 5,000 tested, 78% active; in the data active = inhibition above about 22%;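 note: 0% = DMSO vehicle and 100% = positive control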
# MPTP abs DR: MPTP inhibition, dose response swelling confirmation; isolated mitochondria swelling, absorbance; IC50, µM; shares compounds with MPTP inh; 780 tested, 58% active; in the data active = IC50 below about 20 µM
# MPTP cs DR: MPTP inhibitor counter-screen activity, dose response. shares compounds with MPTP inh. isolated mitochondria counterscreen, fluorescence read-out. 780 tested, 49% active. IC50, µM; in the data active = IC50 below about 80 µM
# * marks the source's active call; other numbers are inactive results; i = inactive; . = no result given.
SMILES,FAS-TE inh,pCIP destab,beta cell repl,NR3A LBD binder,MPTP inh,Rh123 counter,others
COc1ccc(C(C)NC(=S)NCc2ccc(F)cc2)cc1OC (stereo not given),-4,-5,3,-1,1,.,
CC(C)NC(=O)N(C)C[C@H]1OCCCC[C@@H](C)Oc2ccc(N(C)C)cc2C(=O)N([C@H](C)CO)C[C@@H]1C,-13,.,.,.,-1,.,
CCOc1cc(NC(=O)C2CC2)c(OCC)cc1NC(=O)c1cc(OC)c(OC)c(OC)c1,-9,8,0,-3,1,.,
CC(=O)NC(Cc1ccccc1)C(=O)Oc1ccc2ccccc2c1 (stereo not given),4,.,.,1,1,.,
CN1CCN(c2ccc(CNS(=O)(=O)Cc3cccc(C(F)(F)F)c3)cc2)CC1,-6,-22,-3,1,84*,86*,
O=C(/C=C/c1cccc(C(F)(F)F)c1)Nc1cccc(C(F)(F)F)c1,35,-2,-4,14*,87*,85*,
CC(C)CNS(=O)(=O)c1ccc(CCC(=O)N2CCN(Cc3ccc4c(c3)OCO4)CC2)cc1,0,-32,-3,1,10,.,
Cc1cc(=O)[nH]c(N2CCCCC2)n1,-7,.,.,1,-1,.,
COc1ccccc1-c1csc(C(O)c2ccc(F)c(F)c2)n1 (stereo not given),16,.,.,.,0,.,
COc1cccc(C2CC3(CC(C)(C)NC(=S)N3)Oc3cc(O)ccc32)c1 (stereo not given),-11,-4,0,-4,-4,.,
CCOC(=O)/C(C#N)=C\c1ccc(O)c(OC)c1,-7,15,-1,-1,2,.,
O=C(N/N=C/c1ccc([N+](=O)[O-])o1)c1cc2c(ccc3ccccc32)o1,7,-5,.,-10,-1,.,
CCOc1ccc(NC(=O)Nc2cc(OCC(F)(F)F)cc(OCC(F)(F)F)c2)cc1,1,-4,-6,7,80*,71*,
Cc1csc(=O)n1CCC(=O)OCC(=O)NCc1ccccc1,-10,.,.,.,0,.,
Cc1cc(Cl)ccc1-c1cc2nc(NCCCN(C)C)n(C)c(=O)c2s1,-7,.,.,.,1,.,
Cn1nc(-c2ccccc2)cc1NC(=O)Nc1ccc(F)cc1,7,5,-3,-4,66*,81*,
c1ccc(CNc2ncnc3ccccc23)cc1,-2,-7,-6,-2,84*,59*,
CC(C)(C)C(=O)NC(=S)NNC(=O)c1ccc(-c2ccccc2)cc1,3,-20,-6,-9,94*,23*,
N#C/C(=C(/O)CCl)c1nc2c(s1)CCc1ccccc1-2,-2,-2,0,0,55*,78*,
CCOc1ccc(NC(=S)Nc2ccc3nsnc3c2)cc1,10,0,0,22*,86*,77*,
CCC(C)c1ccc(C(C)NC(=S)NCc2ccc(F)cc2)cc1 (stereo not given),25,-2,-8,13*,60*,94*,
c1ccc(CN2CCC(CNc3ncnc4ccccc34)C2)cc1 (stereo not given),-4,.,.,0,7,.,
O=C(NCc1cccnc1)c1ccc(COc2ccc(Cl)cc2)cc1,10,-13,-6,-1,66*,63*,
CCOC(=O)NC(=O)CSc1nc2ccc([N+](=O)[O-])cc2[nH]1,17,-4,3,-2,0,.,
OC(COc1ccc(OCC(O)CN2CCN(Cc3ccccc3)CC2)cc1)CN1CCN(Cc2ccccc2)CC1 (stereo not given),-3,.,-3,1,54*,-2,MPTP abs DR=12*;MPTP cs DR=30*
SMILES,FAS-TE inh,pCIP destab,beta cell repl,NR3A LBD binder,MPTP inh,Rh123 counter,others
C=CCc1cccc(/C=N/NC(=O)C(=O)Nc2ccc(C)cc2)c1O,-3,-8,-3,-2,-1,.,
CCOc1ccc(N(CC(=O)NCCSc2ccccn2)S(=O)(=O)c2ccc(Cl)cc2)cc1,24,-38,-5,-5,1,.,
CC(=O)Nc1ccc(NC(=O)/C=C/c2ccc3c(c2)OCO3)cc1,-6,2,2,2,0,.,
O=C(Nc1cccc([N+](=O)[O-])c1)Nc1cccc([N+](=O)[O-])c1,28,-10,-6,26*,91*,78*,
CCOC(=O)C1=CCC(c2ccccc2)N(S(=O)(=O)c2ccc(C)cc2)[C@H]1CC (stereo not given in full),.,.,.,.,1,.,
O=C(Nc1ccc2c(c1)OCCO2)Nc1ccc2c(c1)OCO2,-4,-6,-6,-38,2,.,
CCOC(=O)c1ccc(NC(=O)CCc2nc(-c3cccc(C)c3)no2)cc1,29,-10,-4,9,85*,91*,
CN1C(C(=O)Nc2ccc(OC(F)(F)F)cc2)=CC(c2cccs2)=NS1(=O)=O,23,-9,-3,6,74*,84*,
Cc1ccc(S(=O)(=O)N2C[C@H]3[C@H]4C(=O)N(c5ccccc5)C(=O)[C@H]4CC(=O)[C@H]3[C@@H]2c2ccc(Cl)cc2)cc1,41,.,.,.,-1,.,
O=C(Nc1cccc(Br)c1)c1ccc(Cl)c(S(=O)(=O)N2CCOCC2)c1,31,-18,-4,-3,54*,75*,
COc1ccc(CCNC(=O)c2cc(-c3cc(C)cc(C)c3O)n[nH]2)cc1OC,11,10,-3,-5,32,.,
CCc1nc2c(c(=O)[nH]1)C1(CCCC1)Cc1ccccc1-2,2,10,-1,.,0,.,
COCCn1c(SCc2ccc(C(=O)OC)o2)nc2cc(Cl)ccc2c1=O,32,-14,-4,0,2,.,
O=C(NN1C(=O)c2ccccc2NC1c1ccccn1)c1ccc([N+](=O)[O-])cc1 (stereo not given),42,4,-3,-8,0,.,
CCn1ccnc1CN(C)Cc1cn(-c2ccc(C)cc2)nc1-c1cccc(C)c1,19,-16,-6,24*,51*,-9,MPTP abs DR=>100;MPTP cs DR=46*
COc1ccc(C(=O)CSc2nc3ccc([N+](=O)[O-])cc3[nH]2)cc1,36,-12,-4,6,99*,86*,
CCN(CC)CCSC(=O)C(c1ccccc1)c1ccccc1,-1,.,.,.,65*,-2,MPTP abs DR=i;MPTP cs DR=>80
O=C(NCc1ccc2c(c1)OCO2)c1c(-c2ccccc2)sc2ccccc12,11,.,-1,0,82*,79*,
O=C(COc1ccc(Br)cc1)Nc1ccncc1,-6,-6,2,-4,55*,58*,
O=C(Nc1ccc(C(F)(F)F)cc1)c1ccc2nc[nH]c2c1,-5,-4,-2,6,80*,93*,

# Source: PubChem (Sanford-Burnham Center for Chemical Genomics)
